Sampled rows, rich in hits. Any-hit rate of the full collection: about 10%.
GPT2 inhibitor: GPT2 alanine aminotransferase inhibition; Recombinant GPT2, coupled pyruvate oxidase/HRP Amplex Red fluorescence; Potency, µM (highest dose often 57.7 µM), inactives show at the top dose activity change, negative = inhibition, actives largely listed as inhibitors; 100,000 tested, 0.25% active; note: nearly all actives have a fitted effect of over 60% in size
Target sequence (Q8TD30 whole entry, looked up): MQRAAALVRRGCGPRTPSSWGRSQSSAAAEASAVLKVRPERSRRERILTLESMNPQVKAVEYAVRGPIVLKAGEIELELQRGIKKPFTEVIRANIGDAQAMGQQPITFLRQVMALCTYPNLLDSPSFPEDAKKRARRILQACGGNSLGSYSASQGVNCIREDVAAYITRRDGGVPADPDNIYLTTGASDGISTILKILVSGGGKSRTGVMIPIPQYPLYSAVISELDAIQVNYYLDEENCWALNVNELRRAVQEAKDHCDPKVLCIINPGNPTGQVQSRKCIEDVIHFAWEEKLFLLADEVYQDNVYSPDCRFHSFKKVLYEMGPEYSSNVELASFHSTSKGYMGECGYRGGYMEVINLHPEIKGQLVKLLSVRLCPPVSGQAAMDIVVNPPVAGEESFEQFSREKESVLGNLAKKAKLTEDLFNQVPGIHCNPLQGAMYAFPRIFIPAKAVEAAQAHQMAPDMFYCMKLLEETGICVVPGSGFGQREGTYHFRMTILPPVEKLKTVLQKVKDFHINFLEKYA
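Inhibition is scored from Amplex Red fluorescence generated when pyruvate oxidase and HRP act on pyruvate released by GPT2. Reactions contain 10ng/uL enzyme, 250uM a-KG and 2mM L-alanine and run 30 min at room temperature.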
HEK cytotox: cytotoxic compounds in HEK 293 cells. HEK 293 viability, ATP luminescence (CellTiter-Glo), 48-72 h. Potency, µM (top dose mostly 115 µM), for inactives: at the top dose activity change, negative = cytotoxicity, usual class: inhibitors. 94,000 tested, 6.6% active. AID 1345083; note: nearly all actives have a fitted effect of over 60% in size
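qHTS cytotoxicity; HEK 293, 250 cells/well; compound pinned; 48 or 72 hr, 37 degree Celsius, 5% CO2, 95% humidity; CellTiter-Glo, 10 min RT; luminescence (ATP).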
hNpr1 antagonist: human Npr1 receptor antagonism; P16066; Potency, µM (series often up to 46.3 µM), for the others: at the highest dose activity change, negative = inhibition, usual class: inhibitors; HEK293 hNpr1 GloSensor cGMP, ANP-stimulated luminescence; AID 1347048; 76,000 tested, 1.6% active; calls by dose curve; note: nearly all actives have a fitted effect of over 60% in size
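Compound pre-incubated 30 min at room temperature on GloSensor-loaded HEK293 cells stably carrying hNpr1 and the pGS-40F cGMP biosensor. Stimulation uses hNppA at 0.1 nM final; luminescence is taken at baseline and 20 min post-agonist.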
Luciferase inh: blocks purified firefly luciferase enzyme activity; purified P. pyralis luciferase, luminescence, biochemical; 76,000 tested, 2.5% active; P08659; Potency, µM (highest dose often 115 µM), hits mostly inhibitors; note: nearly all actives have a fitted effect of over 65% in size
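Biochemical qHTS: compound (6-point titration) added to 10uM D-luciferin plus 10uM ATP in Tris acetate pH 7.5 buffer with Mg, Tween-20 and BSA, then purified enzyme at 10nM; light output imaged.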
3T3 cytotox: cytotoxic compounds in NIH 3T3 cells; 94,000 tested, 4.3% active; Potency, µM (series often up to 96.7 µM), inactives show at the top dose activity change, negative = cytotoxicity, hits mostly inhibitors; NIH 3T3 viability, CellTiter-Glo ATP luminescence, 48-72 h; AID 1345082; note: nearly all actives have a fitted effect of over 55% in size
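Cytotoxicity is measured as loss of cellular ATP: NIH 3T3 cells (400/well) are exposed to compound for 48 or 72 hr at 37 °C, then CellTiter-Glo luminescence is imaged after 10 min at room temperature.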
Numbers without * were called inactive; i = inactive; ? = inconclusive; . = no result shown; ! = not active in a repeat; [ ] = another dose, or the depositor's remark. Unless noted, calls come from the whole dose curve; as a rule, active = well fitted curve in the direction sought with a large enough effect; inconclusive = small, poorly fitted or top-dose-only effect, or another doubt; inactive = no such curve, though single readings can be large; an effect the other way counts as inactive or inconclusive. % is set by controls: 0 for no effect and ±100 for the full control effect; potency is the fitted concentration of half-maximal effect.

SMILES	GPT2 inhibitor	HEK cytotox	hNpr1 antagonist	Luciferase inh	3T3 cytotox
Cn1c(C(=O)N2CCNc3cnc(Nc4cccc(C(F)(F)F)c4)nc3C2)cc2ccccc21	-24%	40µM*	-30%	i	40µM*
Cc1ccc(C2NC(=O)N(CC(=O)Nc3cc(F)cc(F)c3)C3=C2C(=O)OC3)cc1 (stereo unspecified)	2%	?	-26%	i	?
O=C(Cc1ccc(F)cc1)N1CCC2(CC1)CCN(CCc1ccccc1)c1ccccc1O2	i	45µM*	21%	i	?
O=C(NCc1ccncc1)C1CN(Cc2ccccc2Br)CC12CCOCC2 (stereo unspecified)	i	-16%	-11%	i	-13%
O=[S+]([O-])(Nc1ccccc1)c1ccc2c(c1)OCCN(Cc1ccccc1F)C2	1%[88.5 µM]	?	?	i	?
Cc1noc2c(N(C)C)cc(-c3cccc(C(F)(F)F)c3)nc12	1%[88.5 µM]	-13%[172 µM]	-24%[70.6 µM]	i	?
CN1CCNc2cc(-c3ccc(N4CCOCC4)cc3)ncc2C1	1%[88.5 µM]	?	-19%[70.6 µM]	i	?
Cc1ccc(C(=O)N2CCC(CCC(=O)NCCc3c[nH]c4ccccc34)CC2)cc1	1%	?	-24%	32µM*	?
COc1ccc(-c2cc(N3CCCN(C(=O)c4ccc(C(C)(C)C)cc4)CC3)n[nH]2)cc1	0%	40µM*	-1%	i	?
CCOc1ccccc1NC(=O)N1CCC(c2cc(-c3cccc(OC)c3)n[nH]2)CC1	4%	?	-23%	i	35µM*
Cc1cc(CN(C)C(=O)c2cn(Cc3ccccc3Cl)nn2)on1	-4%	-1%	0%	i	-11%
CCCNC(=O)c1cccc2c1CCN2S(=O)(=O)c1ccccc1F	-13%	?	-25%	i	-19%
O=C(NC1CCN(Cc2cccc(-c3ccc(F)cc3F)c2)CC1)c1ccncc1	.	32µM*	.	.	?
O=C(CN1C(=O)NC2(CCCCC2)C1=O)Nc1ccc(F)cc1	-6%	?	2%	i	-11%
CCCN1CCc2nc(C(=O)Nc3nc(C)cs3)oc2CC1	-3%[88.5 µM]	?	-2%[70.6 µM]	20µM*	-23%[138 µM]
Cc1cc(NC(=O)c2ccc3c(c2)OCCN(C2CCC2)C3)ccc1F	-2%[88.5 µM]	?	-24%[70.6 µM]	22µM*	?
COC(=O)c1ccc2nc(C[C@@H]3C[C@@H](C(C)C)[C@H](CN(C)C)C=C3C)[nH]c2c1	?	?	-12%[70.6 µM]	i	71µM*
Cc1nn(C)c2nc(-c3ccccn3)nc(N3CCC(c4ccc(F)cc4)C3)c12 (stereo unspecified)	?	40µM*	-7%	i	-27%
O=C(Cn1nc2c(cc1=O)CCCC2)N1CCn2c(nnc2C(F)(F)F)C1	i	0%	6%	i	?
CN(C1CCOCC1)C1CCN(C(=O)c2ccccc2Cl)CC1	1%	5%	2%	i	-5%
COCCOC1CCN(C(=O)c2ccccc2)CC1	i	13%	-2%	i	i
Cc1ccsc1C(=O)N1CCC(CCC(=O)N2CCC(Cc3ccccc3)CC2)CC1	-5%	45µM*	?	i	?
O=C(NCC1CC1)c1nc2c(o1)CCN(CCCc1ccccc1)CC2	i	?	3%[70.6 µM]	?	-20%[138 µM]
COc1ccc(C(=O)N2CCCn3nc(C)c(-c4ccccc4-c4ccccc4)c32)cc1	-30%[88.5 µM]	35µM*	-22%[70.6 µM]	i	?
CN(Cc1ccc(-c2ccccc2)cc1)C(=O)C(C)(C)C	i	63µM*	-5%[70.6 µM]	35µM*	?
SMILES	GPT2 inhibitor	HEK cytotox	hNpr1 antagonist	Luciferase inh	3T3 cytotox
O=C(C1CCCCC1)N1CC[C@H](c2nc3ccc(C(F)(F)F)cc3[nH]2)C1	-3%[88.5 µM]	?	0%[70.6 µM]	i	?
O=C(NCc1ccccc1)C1CN(c2ccnc3ccnn23)C1	-7%[88.5 µM]	?	.	.	?
COc1cc(F)ccc1-c1ccnc2nc(CC(C)C)nn12	i	-26%	-9%	i	-8%
Cc1nn(-c2ccc(F)cc2)c(C)c1[C@@H]1C=C[C@@H](NC(=O)CC(C)(C)CC(=O)O)C1	4%[88.5 µM]	-24%[172 µM]	-10%[70.6 µM]	i	?
NCCCCC(=O)N1CCOc2c(O)cc(-c3csc4ccccc34)cc2C1	-6%	32µM*	-29%	i	40µM*
COCCn1cc2c3c(cccc31)CN(C(=O)Cc1ccccc1C)CC2	4%	?	-2%	i	-19%
CC(=O)NCC(=O)N1CCCC(Nc2ccc(F)cc2)C1 (stereo unspecified)	i	4%	-1%	i	i

Screening results from PubChem BioAssay.
